Data published in PubChem BioAssay (NCATS).
Where “and” joins values, the source holds several entries; their conditions need not be identical. Equal entries are not always repeated. Inconclusive results are not listed. A call without a number means that no potency is given here. Calls of active or inactive are those of the source. Calls follow the shape of the dose curve; as a rule, active = well fitted cell-killing curve with a large enough effect; inconclusive = small, poorly fitted or top-dose-only effect; inactive = flat fitted curve, though single readings scatter.
Potency is read from the fitted curve at half-maximal effect.

Assay: Cell Viability - LYMP2-022 (AID 987); also: nearly all actives have a fitted effect of over 55% in size
Conditions: LYMP2-022 lymphoblastoid cell viability; series mostly up to 92.2 µM
In short: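 Cytotoxicity read as decreased cellular ATP (CellTiter-Glo luminescence, 30 min room temperature) after 24 hours compound exposure of 2500 lymphoblastoid LYMP2-022 cells/well at 37 C. Concentration-response data fitted with standard Hill equation for AC50.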
In the case of CCCN(CCC)C(=O)SCC, the Potency is reported as “inactive”.
With COc1ccc2nc(N)sc2c1 the Potency was “inactive”.
With ClCCCl the Potency was “inactive”.
For CCC(O)OC(O)CC (stereo not given), the Potency was “inactive”.
In the case of C=Cc1ccccc1Cl, the Potency is reported as “inactive”.
In the case of c1ccc2c(c1)c1cccc3ccc4cccc2c4c31, the Potency is reported as “inactive”.
For Cc1cccc([N+](=O)[O-])c1C, the Potency was “inactive”.
In the case of CCCCCCCCO, the Potency is reported as “inactive”.
In the case of CC(C)=CCCC(C)CCO (stereo not given), the Potency is reported as “inactive”.
With O=[N+]([O-])c1cccc(Cl)c1Cl the Potency was “inactive”.
With CCO[Si](CCCN)(OCC)OCC the Potency was “inactive”.
In the case of Clc1cc(Cl)c(Cl)cc1Cl, the Potency is reported as “inactive”.
For CCO, the Potency was “inactive”.
With C=CC(=O)OCCOCCOCCOCCOC(=O)C=C the Potency was 12.6 µM (active).
With Clc1cc(Cl)c(Cl)c(Cl)c1Cl the Potency was “inactive”.
With CCCCC(CC)CN (stereo not given) the Potency was “inactive”.
With O=NO the Potency was “inactive”.
For c1ccc2c(c1)[nH]c1ccccc12, the Potency was “inactive”.
With OCCNCCO the Potency was “inactive”.
For Nc1ccc(Cl)cc1Cl, the Potency was “inactive”.
In the case of CCC(C)c1ccccc1O (stereo not given), the Potency is reported as “inactive”.
With CC1=CC(C)(C)Nc2ccccc21 the Potency was “inactive”.
For CN(C)C=O, the Potency was “inactive”.
In the case of Cc1ccc(N)c([N+](=O)[O-])c1, the Potency is reported as “inactive”.
With CCCCOCCO the Potency was “inactive”.
In the case of CC(=O)OC/C=C(\C)CCC=C(C)C, the Potency is reported as “inactive”.

Assay: Cell Viability - LYMP2-024 (AID 988); also: nearly all actives have a fitted effect of over 60% in size
Conditions: LYMP2-024 lymphoblastoid cell viability; series mostly up to 92.2 µM
In short: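 Cytotoxicity was taken as a decrease in ATP (CellTiter-Glo luminescence) after 24 hr compound exposure at 37 C of LYMP2-024 lymphoblastoid cells, 2500 cells/well. Concentration-response data were fitted to the Hill equation to give AC50.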
With CCCN(CCC)C(=O)SCC the Potency was “inactive”.
For COc1ccc2nc(N)sc2c1, the Potency was “inactive”.
For ClCCCl, the Potency was “inactive”.
With CCC(O)OC(O)CC (stereo not given) the Potency was “inactive”.
In the case of C=Cc1ccccc1Cl, the Potency is reported as “inactive”.
With c1ccc2c(c1)c1cccc3ccc4cccc2c4c31 the Potency was “inactive”.
With Cc1cccc([N+](=O)[O-])c1C the Potency was “inactive”.
In the case of CCCCCCCCO, the Potency is reported as “inactive”.
With CC(C)=CCCC(C)CCO (stereo not given) the Potency was “inactive”.
In the case of O=[N+]([O-])c1cccc(Cl)c1Cl, the Potency is reported as “inactive”.
With CCO[Si](CCCN)(OCC)OCC the Potency was “inactive”.
With Clc1cc(Cl)c(Cl)cc1Cl the Potency was “inactive”.
In the case of CCO, the Potency is reported as “inactive”.
In the case of C=CC(=O)OCCOCCOCCOCCOC(=O)C=C, the Potency is reported as 12.6 µM (active) and 15.8 µM (active).
For Clc1cc(Cl)c(Cl)c(Cl)c1Cl, the Potency was “inactive”.
For CCCCC(CC)CN (stereo not given), the Potency was “inactive”.
With O=NO the Potency was “inactive”.
For c1ccc2c(c1)[nH]c1ccccc12, the Potency was “inactive”.
With OCCNCCO the Potency was “inactive”.
In the case of Nc1ccc(Cl)cc1Cl, the Potency is reported as “inactive”.
For CCC(C)c1ccccc1O (stereo not given), the Potency was “inactive”.
For CC1=CC(C)(C)Nc2ccccc21, the Potency was “inactive”.
In the case of CN(C)C=O, the Potency is reported as “inactive”.
For Cc1ccc(N)c([N+](=O)[O-])c1, the Potency was “inactive”.
With CCCCOCCO the Potency was “inactive”.
In the case of CC(=O)OC/C=C(\C)CCC=C(C)C, the Potency is reported as “inactive”.

Assay: Cell Viability - LYMP2-026 (AID 989); also: nearly all actives have a fitted effect of over 50% in size
Conditions: LYMP2-026 lymphoblastoid cell viability, qHTS; series mostly up to 92.2 µM
In short: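 Cytotoxicity read as ATP-dependent luminescence (CellTiter-Glo, 30 min room temperature) after 24 h compound treatment at 37 C. LYMP2-026 lymphoblastoid line seeded at 2500 cells/well; AC50 derived by standard Hill equation.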
With CCCN(CCC)C(=O)SCC the Potency was “inactive”.
With COc1ccc2nc(N)sc2c1 the Potency was “inactive”.
With ClCCCl the Potency was “inactive”.
In the case of CCC(O)OC(O)CC (stereo not given), the Potency is reported as “inactive”.
For C=Cc1ccccc1Cl, the Potency was “inactive”.
For c1ccc2c(c1)c1cccc3ccc4cccc2c4c31, the Potency was “inactive”.
With Cc1cccc([N+](=O)[O-])c1C the Potency was “inactive”.
With CCCCCCCCO the Potency was “inactive”.
With CC(C)=CCCC(C)CCO (stereo not given) the Potency was “inactive”.
With O=[N+]([O-])c1cccc(Cl)c1Cl the Potency was “inactive”.
With CCO[Si](CCCN)(OCC)OCC the Potency was “inactive”.
For Clc1cc(Cl)c(Cl)cc1Cl, the Potency was “inactive”.
With CCO the Potency was “inactive”.
In the case of C=CC(=O)OCCOCCOCCOCCOC(=O)C=C, the Potency is reported as 15.8 µM (active) and 20 µM (active).
In the case of Clc1cc(Cl)c(Cl)c(Cl)c1Cl, the Potency is reported as “inactive”.
With CCCCC(CC)CN (stereo not given) the Potency was “inactive”.
With O=NO the Potency was “inactive”.
For c1ccc2c(c1)[nH]c1ccccc12, the Potency was “inactive”.
With OCCNCCO the Potency was “inactive”.
For Nc1ccc(Cl)cc1Cl, the Potency was “inactive”.
With CCC(C)c1ccccc1O (stereo not given) the Potency was “inactive”.
In the case of CC1=CC(C)(C)Nc2ccccc21, the Potency is reported as “inactive”.
In the case of CN(C)C=O, the Potency is reported as “inactive”.
For Cc1ccc(N)c([N+](=O)[O-])c1, the Potency was “inactive”.
With CCCCOCCO the Potency was “inactive”.
In the case of CC(=O)OC/C=C(\C)CCC=C(C)C, the Potency is reported as “inactive”.

Assay: Cell Viability - LYMP1-002 - Assay at 24 hr (AID 993)
Conditions: LYMP1-002 lymphoblastoid cells viability; series mostly up to 92.2 µM
In short: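 qHTS cytotoxicity at 24 h: CellTiter-Glo ATP luminescence in lymphoblastoid line LYMP1-002 incubated with compound at 37 °C. Concentration-response modeled with the Hill equation for AC50; tetraoctylammonium bromide served as positive control.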
For CCCN(CCC)C(=O)SCC, the Potency was “inactive”.
For COc1ccc2nc(N)sc2c1, the Potency was “inactive”.
For ClCCCl, the Potency was “inactive”.
With CCC(O)OC(O)CC (stereo not given) the Potency was “inactive”.
With C=Cc1ccccc1Cl the Potency was “inactive”.
With c1ccc2c(c1)c1cccc3ccc4cccc2c4c31 the Potency was “inactive”.
For Cc1cccc([N+](=O)[O-])c1C, the Potency was “inactive”.
In the case of CCCCCCCCO, the Potency is reported as “inactive”.
For CC(C)=CCCC(C)CCO (stereo not given), the Potency was “inactive”.
With O=[N+]([O-])c1cccc(Cl)c1Cl the Potency was “inactive”.
In the case of CCO[Si](CCCN)(OCC)OCC, the Potency is reported as “inactive”.
In the case of Clc1cc(Cl)c(Cl)cc1Cl, the Potency is reported as “inactive”.
With CCO the Potency was “inactive”.
With C=CC(=O)OCCOCCOCCOCCOC(=O)C=C the Potency was 25.1 µM (active).
With Clc1cc(Cl)c(Cl)c(Cl)c1Cl the Potency was “inactive”.
For CCCCC(CC)CN (stereo not given), the Potency was “inactive”.
For O=NO, the Potency was “inactive”.
For c1ccc2c(c1)[nH]c1ccccc12, the Potency was “inactive”.
In the case of OCCNCCO, the Potency is reported as “inactive”.
For Nc1ccc(Cl)cc1Cl, the Potency was “inactive”.
In the case of CCC(C)c1ccccc1O (stereo not given), the Potency is reported as “inactive”.
In the case of CC1=CC(C)(C)Nc2ccccc21, the Potency is reported as “inactive”.
In the case of CN(C)C=O, the Potency is reported as “inactive”.
With Cc1ccc(N)c([N+](=O)[O-])c1 the Potency was “inactive”.
With CCCCOCCO the Potency was “inactive”.
With CC(=O)OC/C=C(\C)CCC=C(C)C the Potency was “inactive”.

Assay: Cell Viability - LYMP1-002 - Assay at 40 hr (AID 994); also: nearly all actives have a fitted effect of over 60% in size
Conditions: LYMP1-002 lymphoblastoid cell viability; series mostly up to 92.2 µM
In short: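 Cytotoxicity was read as loss of cellular ATP (CellTiter-Glo luminescence) after 40 hr compound exposure at 37 C of 2500 LYMP1-002 lymphoblastoid cells per well. Concentration-response data were fitted with the standard Hill equation to give AC50.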
With CCCN(CCC)C(=O)SCC the Potency was “inactive”.
For COc1ccc2nc(N)sc2c1, the Potency was “inactive”.
With ClCCCl the Potency was “inactive”.
In the case of CCC(O)OC(O)CC (stereo not given), the Potency is reported as “inactive”.
With C=Cc1ccccc1Cl the Potency was “inactive”.
For c1ccc2c(c1)c1cccc3ccc4cccc2c4c31, the Potency was “inactive”.
With Cc1cccc([N+](=O)[O-])c1C the Potency was “inactive”.
With CCCCCCCCO the Potency was “inactive”.
In the case of CC(C)=CCCC(C)CCO (stereo not given), the Potency is reported as “inactive”.
With O=[N+]([O-])c1cccc(Cl)c1Cl the Potency was “inactive”.
In the case of CCO[Si](CCCN)(OCC)OCC, the Potency is reported as “inactive”.
For Clc1cc(Cl)c(Cl)cc1Cl, the Potency was “inactive”.
With CCO the Potency was “inactive”.
For C=CC(=O)OCCOCCOCCOCCOC(=O)C=C, the Potency was 20 µM (active) and 25.1 µM (active).
For Clc1cc(Cl)c(Cl)c(Cl)c1Cl, the Potency was “inactive”.
In the case of CCCCC(CC)CN (stereo not given), the Potency is reported as “inactive”.
For O=NO, the Potency was “inactive”.
In the case of c1ccc2c(c1)[nH]c1ccccc12, the Potency is reported as “inactive”.
In the case of OCCNCCO, the Potency is reported as “inactive”.
In the case of Nc1ccc(Cl)cc1Cl, the Potency is reported as “inactive”.
In the case of CCC(C)c1ccccc1O (stereo not given), the Potency is reported as “inactive”.
With CC1=CC(C)(C)Nc2ccccc21 the Potency was “inactive”.
With CN(C)C=O the Potency was “inactive”.
In the case of Cc1ccc(N)c([N+](=O)[O-])c1, the Potency is reported as “inactive”.
In the case of CCCCOCCO, the Potency is reported as “inactive”.
For CC(=O)OC/C=C(\C)CCC=C(C)C, the Potency was “inactive”.
